Only some compounds are listed: those with a hit (about 6.7% of all), similar ones and a draw of the others.
Pf Dd2 growth: blocks growth of Plasmodium falciparum Dd2 parasites. activity change, % at 10 µM. P. falciparum Dd2 growth, SYBR Green, 72 h; hits give low values. AID 1159554. 94,000 compounds, 2.3% hits; in the data active = activity change below about -80%; inconclusive = no clear call, values can overlap the other calls
T cruzi growth-1: T. cruzi proliferation inhibition | inhibition, % at 8.34 µM | T. cruzi beta-gal in NIH3T3, GalScreen luminescence, 90 h | 77,000 compounds, 5.9% hits;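 active = mean inhibition above about 93%, with at least 55% of replicates each passing it, limit read from the data, passing the limit was not always enough; inconclusive = only one of those two conditions holds; inactive = neither condition holds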
C diff HTS: C. difficile growth inhibition. growth activity, negative = inhibition, % at 16 µg/mL (by protocol). Clostridium difficile clinical isolate growth, OD600, 24 h; hits give low values. 86,000 compounds, 0.25% hits. AID 1259249;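 active = mean growth activity at or below -80% and every replicate also at or below -80%; inconclusive = mean at or below -80% but some replicate above -80%; inactive = mean growth activity above -80%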
T cruzi growth-2: Trypanosoma cruzi proliferation inhibition; T. cruzi beta-gal in NIH3T3, GalScreen luminescence, 90 h; 5,600 compounds, 72% hits; inhibition, % at 8.35 µM; shares compounds with T cruzi growth-1;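 active = mean replicate inhibition above about 95% and at least 55% of replicates individually reaching it, limit read from the data; inconclusive = only one of the two criteria is met; inactive = neither criterion is met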
T cruzi growth-3: Trypanosoma cruzi proliferation inhibition | 5,600 compounds, 21% hits | AID 651740 | T. cruzi beta-gal in NIH3T3, GalScreen luminescence, 90 h | shares compounds with T cruzi growth-1 | inhibition, % at 2.09 µM;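 active = mean inhibition above about 95%, with at least 55% of replicates also reaching it, limit read from the data; inconclusive = meets just one of the two conditions; inactive = meets neither condition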
3T3 cytotox: NIH/3T3 (mouse) viability loss; shares compounds with T cruzi growth-1; NIH/3T3 viability, CellTiter-Glo ATP luminescence, 90 h; cytotoxicity (signal decrease), % at 8.35 µM; 5,600 compounds, 14% hits;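 active = mean signal decrease across replicates above about 35% based on untreated-well scatter, with enough replicates individually passing, limit read from the data; inconclusive = no rule stated though some were filed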
3T3 cytotox 2: cytotoxicity in mouse NIH/3T3 fibroblasts | shares compounds with T cruzi growth-1 | NIH/3T3 viability, CellTiter-Glo ATP luminescence, 90 h | inhibition, % at 24.9 µM | 5,600 compounds, 56% hits;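 active = mean loss of cell viability signal at or above a set limit, and enough replicates individually reaching it; inconclusive = meets only the mean limit or only the replicate share; inactive = meets neither condition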
Hits are given with their value; . = inactive; ? = inconclusive; / = no result given.

SMILES | Pf Dd2 growth | T cruzi growth-1 | C diff HTS | T cruzi growth-2 | T cruzi growth-3 | 3T3 cytotox | 3T3 cytotox 2
COc1ccc(CN(C)C[C@H]2OCc3cn(nn3)CCCC(=O)N([C@@H](C)CO)C[C@H]2C)cc1 | . | . | . | / | / | / | /
O=C(NCC[C@H]1CC[C@H](NC(=O)C2CCOCC2)[C@H](CO)O1)Nc1ccc(Cl)cc1 | . | . | . | / | / | / | /
O=C(Nc1ccc2c(c1)[C@H]1C[C@H](CC(=O)N3CCOCC3)O[C@H](CO)[C@H]1O2)c1ccc2c(c1)OCO2 | . | . | . | / | / | / | /
CN(C)C(=O)c1ccc(-c2ccc([C@@H]3[C@H]4CN(C(=O)C5CCCC5)CCCCN4[C@H]3CO)cc2)cc1 | . | 114.3 | . | . | . | 37.6 | 37.6
COc1ccccc1CN1[C@@H]2c3ccc(C4=CCCC4)c(=O)n3C[C@H]1[C@H](CO)[C@H]2C(=O)N(C)C | / | 142 | . | . | . | . | 38
O=C(C[C@@H]1C[C@H]2c3cc(NC(=O)Nc4ccccc4F)ccc3O[C@H]2[C@H](CO)O1)NCc1ccccn1 | . | / | . | / | / | / | /
CO[C@@H]1CN(C)C(=O)c2ccc(NC(=O)Nc3ccc(Cl)cc3)cc2OC[C@H](C)N(C(=O)Nc2c(C)noc2C)C[C@H]1C | . | . | / | / | / | / | /
Cc1ccccc1S(=O)(=O)N1C[C@H](O)COC[C@H]2O[C@@H](CC(=O)N3CCOCC3)CC[C@@H]21 | . | . | / | / | / | / | /
O=C(c1ccccc1F)N1C[C@@H]2[C@H](c3ccccc31)[C@H](CO)N2C(=O)c1cccnc1 | . | . | . | / | / | / | /
C[C@H](CO)N1C[C@H](C)[C@@H](CN(C)Cc2ccc3c(c2)OCO3)Oc2ccc(NS(=O)(=O)c3ccc(Cl)cc3)cc2CC1=O | . | . | . | / | / | / | /
C[C@H](CO)N1C[C@H](C)[C@H](CN(C)S(=O)(=O)c2ccc(Cl)cc2)OCCCC[C@H](C)Oc2ccc(NS(=O)(=O)c3ccccc3)cc2C1=O | . | ? | . | 99 | . | . | .
CC(C)CC#Cc1ccc2c(c1)O[C@H](CN(C)Cc1ccncc1)[C@@H](C)CN([C@H](C)CO)S2(=O)=O | . | 122.2 | . | 103.7 | 103.8 | . | 104.8
C[C@@H]1CCCCO[C@H](CN(C)C(=O)Nc2ccc(F)cc2)[C@@H](C)CN([C@H](C)CO)C(=O)c2cc(NS(=O)(=O)c3cccs3)ccc2O1 | . | . | . | / | / | / | /
Cc1cccc(S(=O)(=O)N2C[C@@H]3[C@H](c4ccccc42)[C@H](CO)N3CC2CCCC2)c1 | . | 98.4 | . | 104.4 | . | . | 98.6
C[C@H](CO)N1C[C@H](C)[C@@H](CN(C)CC2CCCCC2)OCCCC[C@H](C)Oc2ccc(N(C)C)cc2C1=O | . | 99 | . | 110 | . | . | .
O=C(C[C@H]1CC[C@H](NC(=O)Nc2cc(F)ccc2F)[C@@H](CO)O1)NCc1ccc2c(c1)OCO2 | . | . | / | / | / | / | /
CN1C(=O)c2cc(NC(=O)c3ccc(F)c(F)c3)ccc2OC[C@@H]2O[C@H](CC(=O)N[C@H]3CCN(Cc4ccccc4)C3)CC[C@@H]21 | / | 104 | . | 104 | . | . | 32
CCC(=O)N1CC2(C1)[C@H](c1ccc(-c3ccccc3)cc1)[C@H](CO)N2S(C)(=O)=O | . | / | . | / | / | / | /
C[C@H]1CN([C@@H](C)CO)C(=O)c2cc(NC(=O)CCC(F)(F)F)ccc2O[C@@H]1CN(C)Cc1ccc(Cl)c(Cl)c1 | . | . | . | / | / | / | /
O=C(C[C@H]1CC[C@@H](NC(=O)NC2CCCCC2)[C@@H](CO)O1)NCc1ccc(F)cc1 | . | / | . | / | / | / | /
C[C@@H]1CN([C@@H](C)CO)C(=O)c2cc(/C=C/c3ccccc3)cnc2O[C@H]1CN(C)Cc1ccc2c(c1)OCO2 | . | 111 | . | 101 | 108 | 58 | 102
O=C(C1CCC1)N1CCCCN2[C@H](C1)[C@@H](c1ccc(C#CC3(O)CCCC3)cc1)[C@@H]2CO | . | . | . | / | / | / | /
Cc1noc(C)c1NC(=O)Nc1cccc2c1O[C@@H](CN(C)Cc1ccncc1)[C@H](C)CN([C@H](C)CO)C2=O | . | . | . | / | / | / | /
COCC(=O)Nc1ccc2c(c1)C(=O)N(C)[C@H]1CC[C@H](CC(=O)NCc3ccc(OC)cc3)O[C@@H]1CO2 | . | . | . | / | / | / | /
C[C@@H]1CCCCO[C@@H](CN(C)CC2CCCCC2)[C@@H](C)CN([C@H](C)CO)C(=O)c2cc(N(C)C)ccc2O1 | . | . | . | / | / | / | /
SMILES | Pf Dd2 growth | T cruzi growth-1 | C diff HTS | T cruzi growth-2 | T cruzi growth-3 | 3T3 cytotox | 3T3 cytotox 2
COCC#Cc1ccc2c(c1)O[C@@H](CN(C)C(=O)c1ccccc1F)[C@H](C)CN([C@H](C)CO)S2(=O)=O | . | . | . | / | / | / | /
O=C(Nc1cc(F)ccc1F)N1C[C@@H]2[C@H](c3ccccc31)[C@H](CO)N2CC1CCCC1 | . | . | . | / | / | / | /
C[C@H]1CN([C@@H](C)CO)C(=O)Cc2cc(NC(=O)CCCCCC(=O)Nc3ccccc3N)ccc2O[C@H]1CN(C)Cc1ccc2c(c1)OCO2 | -88 | ? | . | . | . | . | .
C[C@@H]1CCCCO[C@@H](CN(C)S(=O)(=O)c2ccc(F)cc2)[C@H](C)CN([C@@H](C)CO)C(=O)c2cc(NC(=O)Nc3ccc(C(F)(F)F)cc3)ccc2O1 | . | 100.0 | / | 109.2 | 113.6 | . | .
O=C(C1CCC1)N1CCCCN2[C@H](CO)[C@H](c3ccc(C#CC4(O)CCCC4)cc3)[C@H]2C1 | . | 101.0 | . | ? | . | . | .
C[C@H]1CN([C@@H](C)CO)C(=O)c2cc(NC(=O)NC3CCCCC3)ccc2O[C@@H]1CN(C)C(=O)Nc1ccc(C(F)(F)F)cc1 | . | . | . | / | / | / | /
CCCC#Cc1ccc2c(c1)O[C@@H](CN(C)C(=O)C1CCC1)[C@@H](C)CN([C@H](C)CO)S2(=O)=O | . | 104.4 | . | 109.6 | . | . | 34.2
C[C@@H]1CN([C@H](C)CO)C(=O)c2cc(NS(=O)(=O)c3ccc(Cl)cc3)ccc2O[C@H]1CN(C)S(C)(=O)=O | . | . | . | / | / | / | /
C[C@@H]1CCCCO[C@@H](CN(C)C(=O)NC2CCCCC2)[C@H](C)CN([C@@H](C)CO)C(=O)c2cc(NC(=O)Nc3cccc4ccccc34)ccc2O1 | . | . | . | / | / | / | /
COc1ccccc1NC(=O)N1CCCCN2[C@H](CO)[C@@H](c3ccc(-c4ccccc4)cc3)[C@@H]2C1 | . | 106.8 | . | 107.7 | 115.9 | . | 104.9
C[C@@H]1CN([C@H](C)CO)C(=O)c2cc(C#Cc3ccccc3F)cnc2O[C@@H]1CN(C)C(=O)Cc1ccncc1 | . | . | . | / | / | / | /
COc1ccc2c3c([nH]c2c1)[C@@H](CO)N(Cc1ccccc1)CC31CCN(C(C)=O)CC1 | . | / | / | / | / | / | /
